Holding throughout (conditions): 20 µM
For experiment [1], the system named is Haemophilus parainfluenzae. In words: growth AUC normalised to DMSO control (fraction of control); higher = less growth inhibition, active = hit call of the paper. The procedure, abridged:
(§1)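 Pathogens were passaged twice under anaerobic conditions, then inoculated into pre-reduced mGAM plates at a starting OD578 of 0.01, with compound at 20 μM and 1% DMSO, and sealed with breathable membranes. For Haemophilus parainfluenzae, the medium was supplemented with hemin and NAD. OD578 was read every hour for 24 h in three biological replicates. Growth-curve AUC was calculated by the trapezoidal rule up to the exponential-to-stationary transition and normalised to DMSO controls on the same plate.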

The subject of experiment [2] is Salmonella enterica typhimurium. Described as above. The procedure, abridged:
as §1

Experiment [3] relates to Shigella flexneri. The description is as above. Put shortly: as §1
Experiment [4] concerns Vibrio cholerae. The experiment is described as above. The procedure, abridged: as §1
Experiment [5] concerns Yersinia pseudotuberculosis. Described as above. Put shortly:
as §1

Experiment [6] relates to P. vulgatus RND KO. In words: growth AUC normalised to DMSO control (median) (fraction of control); higher = less growth inhibition, active = hit call of the paper. The procedure, abridged:
(§2)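 For normalised area under the curve, growth curves were truncated at entry into stationary phase, integrated by the trapezoidal rule and divided against vehicle wells on the same plate. The curves came from strains passaged twice overnight without oxygen and then grown in mGAM in 96-well plates at a starting OD578 of 0.01. Each well held an approved-drug library compound at 20 μM with 1% DMSO, and OD578 was read hourly for 24 h in an anaerobic incubator. Values are medians of three biological replicates.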

Experiment [7] concerns P. vulgatus WT. The experiment is described as above. The procedure, abridged:
as §2

Experiment [8] concerns S. enterica typhimurium WT. The description is as above. The procedure, abridged:
as §2

Experiment [9] concerns S. enterica typhimurium tolC KO. Described as above. The procedure, abridged: as §2

From the supplement of paper PMC12350171 come the findings set out here.

Where a name gives a salt, the structure may show the parent alone. Unmarked numbers belong to inactive results.
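For growth AUC normalised to DMSO control (median) in this document: active when median AUC fell below 0.1.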

As to `C[N+]1([O-])[C@@H]2C[C@@H](OC(=O)[C@H](CO)c3ccccc3)C[C@H]1[C@@H]1O[C@@H]12` (stereo not given in full) [Scopolamin-N-oxide hydrobromide], the “growth AUC normalised to DMSO control” value in experiment [1] is 0.991; in [2], 0.992; in experiment [3] it was 1.02; in [4], 1.07; in experiment [5], 1.01; in experiment [6], 1.04. The entries for the “growth AUC normalised to DMSO control” value in [7], in experiment [8] and in experiment [9] were 1.02, 1.02 and 1.01, respectively.
Turning to `CC(C)(N)Cc1ccccc1` [Phentermine hydrochloride], the “growth AUC normalised to DMSO control” value in experiment [1] is 1.02; in [2], 1.02; in [3], 1.03; in experiment [4], 1.04; in experiment [5], 1.01; in experiment [6], 0.0617 (active). The entries for the “growth AUC normalised to DMSO control” value in [7], in experiment [8] and in experiment [9] were 0.458, 0.992 and 0.996, respectively.
On to `COc1ccc(OC)c(C(O)C(C)N)c1` (stereo not given) [Methoxamine hydrochloride], for which the “growth AUC normalised to DMSO control” value in [1] was 1; in experiment [2], 1.01; in experiment [3], 0.984; in experiment [4], 1.01; in experiment [5] it was 0.991; in [6], 0.987. For the same compound, the “growth AUC normalised to DMSO control” value in experiment [7] is 0.0385 (active); in experiment [8] it was 1.01; in [9], 0.999.
`OC(c1ccccc1)(c1ccccc1)C1CCNCC1` [Azacyclonol]: the “growth AUC normalised to DMSO control” value is 0.982 in [1]; 0.999 in experiment [2]; 0.988 in experiment [3]; 0.967 in experiment [4]; 1 in experiment [5]; 1 in experiment [6]. Besides, the “growth AUC normalised to DMSO control” value in experiment [7] was 1.03; in [8], 1.01; in experiment [9] it was 0.99.
In the case of `CN[C@@H]1[C@@H](O)[C@@H](O[C@@H]2[C@@H](O)[C@H](O[C@H]3O[C@H](CN)CC[C@H]3N)[C@@H](N)C[C@H]2N)OC[C@]1(C)O.CN[C@@H]1[C@@H](O)[C@@H](O[C@@H]2[C@@H](O)[C@H](O[C@H]3O[C@H]([C@@H](C)N)CC[C@H]3N)[C@@H](N)C[C@H]2N)OC[C@]1(C)O.CN[C@@H]1[C@@H](O)[C@@H](O[C@@H]2[C@@H](O)[C@H](O[C@H]3O[C@H]([C@@H](C)NC)CC[C@H]3N)[C@@H](N)C[C@H]2N)OC[C@]1(C)O` [Gentamicine sulfate], the “growth AUC normalised to DMSO control” value was 0.864 in [1]; 1 in [2]; 1.02 in [3]; 1.04 in [4]; 1.02 in experiment [5]; 1.05 in experiment [6]. In addition, the entries for the “growth AUC normalised to DMSO control” value in experiment [7], in experiment [8] and in experiment [9] were 1.02, 1 and 1, respectively.
